The values below come from PubChem BioAssay (EPA / NIEHS).

Records with an inconclusive call do not appear. Calls of active or inactive are those of the source. The calls were made as follows, unless noted: active = hit-call score of the fitted dose curve at least 0.9, where 1 is the maximum; inactive = score below 0.9.

A short description of assay [1]: APR_HepG2_CellCycleArrest_1hr: Apredica 1-hour HepG2 Assay for Cell Cycle Arrest (AID 2282666). The note with it: high-content imaging, actives raise or lower the signal. The method, boiled down:
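HepG2 cells exposed for 1 h to 0.39–200 uM compound (0.5% DMSO). Fixed, Hoechst-stained nuclei imaged by ArrayScan; DNA content quantified by Cell Cycle analysis; bidirectional fit against DMSO.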

The nature of assay [2]: ACEA_ER_80hr: ACEA Biosciences xCELLigence Real-Time Cell Analysis on Estrogen Receptor Agonism for Proliferation (AID 2282667; active = hit-call score of the fitted dose curve at least 0.9, where 1 is the maximum). To be noted: T47D proliferation, impedance (xCELLigence), 80 h. The essentials:
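Estrogen-driven proliferation is captured as electrode impedance in T47D cells 80 h after compound addition. Test articles ran at 8 concentrations, 1:4 dilutions from 100 uM final, in two replicate plates.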

The nature of assay [3]: APR_HepG2_CellLoss_1hr: Apredica 1-hour HepG2 Assay for Cell Loss (AID 2282668).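 Also: curves fitted both ways against DMSO so gain or loss of cells counts.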 To be noted: high-content imaging. The method, boiled down:
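HepG2 cells were treated for 1 h with compound at 0.39–200 uM, in duplicate, in 0.5% DMSO. After formaldehyde fixation, Hoechst 33342-stained nuclei were imaged on an ArrayScan to count cells. Data were fitted bidirectionally versus DMSO.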

The nature of assay [4]: APR_HepG2_MicrotubuleCSK_1hr: Apredica 1-hour HepG2 Assay for Microtubule CSK Stabilty (AID 2282669). The note with it: HepG2 microtubule cytoskeleton imaging, actives raise or lower the signal. The essentials: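 HepG2 cells exposed 1 h to 0.39–200 uM compound (0.5% DMSO, duplicates), then formaldehyde-fixed, permeabilized and immunostained for alpha-tubulin with Hoechst nuclei. Imaged by ArrayScan high-content analysis; bidirectional fit versus DMSO.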

Assay [5] is described as follows: APR_HepG2_p53Act_1hr: Apredica 1-hour HepG2 Assay for p53 Activation (AID 2282671). To be noted: high-content imaging, actives raise or lower the signal. The method, boiled down: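 HepG2 cells treated 1 h with compound at 0.39–200 uM (10 concentrations, duplicate) in 0.5% DMSO. Formaldehyde-fixed, permeabilised cells immunostained for p53 with Hoechst 33342; high-content imaging, bidirectional fit versus DMSO.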

Assay [6] is described as follows: APR_HepG2_MitoticArrest_1hr: Apredica 1-hour HepG2 Assay for Mitotic Arrest (AID 2282672). To be noted: high-content imaging, actives raise or lower the signal. The essentials: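 HepG2 cells exposed 1 hr to compounds at 0.39–200 uM (0.5% v/v DMSO final), then fixed in 3.7% formaldehyde and immunostained for phospho-histone H3 with Hoechst 33342. Mitotic arrest scored by automated fluorescence imaging, fitted bidirectionally versus DMSO.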

Assay [7] in a line: APR_HepG2_P-H2AX_1hr: Apredica 1-hour HepG2 Assay for H2AX Phosphorylation (AID 2282673). To be noted: high-content imaging, actives raise or lower the signal. The essentials:
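HepG2 dosed 1 hr at 0.39-200 uM (0.5% DMSO final), duplicate. Fixed in 3.7% formaldehyde, Triton permeabilized, immunostained for phospho-histone H2A.x (1:200) with Hoechst 33342; ArrayScan 20x imaging, bidirectional fit vs DMSO.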

A short description of assay [8]: APR_HepG2_MitoMass_1hr: Apredica 1-hour HepG2 Assay for Mitochondrial Mass (AID 2282674). The note with it: high-content imaging, actives raise or lower the signal. The essentials:
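HepG2 cells dosed 1 hr with 0.39-200 uM compound (0.5% DMSO), duplicate wells. Mitochondria stained with 250 nM MitoTracker Red CMXRos for 30 min before formaldehyde fixation, imaged at 20x by ArrayScan; bidirectional fit versus DMSO.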

Assay [9] in a line: APR_HepG2_MitoMembPot_1hr: Apredica 1-hour HepG2 Assay for Mitochondrial Membrane Potential (AID 2282675). The note with it: imaging, actives raise or lower the signal. The method, boiled down:
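HepG2 cells dosed 1 hour with 0.39–200 uM compound in duplicate, 0.5% DMSO final. MitoTracker Red CMXRos (250 nM, 30 min) loaded before formaldehyde fixation; fluorescence quantified by high-content imaging, bidirectional fitting versus DMSO.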

Assay [10] is described as follows: APR_HepG2_CellCycleArrest_24hr: Apredica 24-hour HepG2 Assay for Cell Cycle Arrest (AID 2282905).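 Also: cell cycle arrest scored as ratio of 2N to 4N nuclear DNA content.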 The note with it: imaging, actives raise or lower the signal. The method, boiled down:
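Compounds at 0.39–200 uM (0.5% DMSO) for 24 h, then fixed and Hoechst 33342 stained. Cell-cycle analysis of nuclear DNA content by high-content imaging, fitted bidirectionally versus DMSO.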

Assay [11] in a line: APR_HepG2_StressKinase_1hr: Apredica 1-hour HepG2 Assay for Stress Kinase (AID 2282906). To be noted: HepG2 stress kinase (phospho-c-Jun) imaging, actives raise or lower the signal. The method, boiled down:
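HepG2 cells dosed 0.39-200 uM (0.5% DMSO) for 1 h, then formaldehyde-fixed. Stress kinase read by phospho-c-Jun immunofluorescence using high-content imaging; bidirectional fit vs DMSO.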

Assay [12] can be described thus: APR_HepG2_NuclearSize_24hr: Apredica 24-hour HepG2 Assay for Nuclear Size (AID 2282907). The note with it: high-content imaging, actives raise or lower the signal. The essentials: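 HepG2 cells exposed 24 h to compounds at 0.39–200 uM (0.5% DMSO), fixed, Hoechst 33342 stained and imaged at 20x; nuclear diameter measured by automated image analysis, fitted bidirectionally against DMSO controls.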

Assay [13] in a line: APR_HepG2_CellLoss_24hr: Apredica 24-hour HepG2 Assay for Cell Loss (AID 2282908).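 As to AC50: fit in both directions so a hit may be cell loss or gain.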 To be noted: high-content imaging. The method, boiled down:
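HepG2 cells exposed 24 hr to 0.39–200 uM compound in duplicate at 0.5% v/v final DMSO. Cells fixed in 3.7% formaldehyde and Hoechst 33342-stained. Cell number came from nuclear imaging at 20x. Bidirectional fit versus DMSO.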

The nature of assay [14]: APR_HepG2_MicrotubuleCSK_24hr: Apredica 24-hour HepG2 Assay for Microtubule CSK Stabilty (AID 2282909). To be noted: HepG2 microtubule cytoskeleton imaging, actives raise or lower the signal. The essentials:
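HepG2 cells were treated 24 hr with compound at 0.39–200 uM in duplicate (0.5% DMSO final), then fixed and permeabilized. Alpha-tubulin immunofluorescence was imaged by high-content microscopy, with bidirectional fitting against DMSO and taxol as positive control.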

A short description of assay [15]: APR_HepG2_MitoticArrest_24hr: Apredica 24-hour HepG2 Assay for Mitotic Arrest (AID 2282910). To be noted: high-content imaging, actives raise or lower the signal. The essentials: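 HepG2 cells, 24 h exposure at 0.39-200 uM (10 concentrations, duplicate, 0.5% DMSO). Fixed, stained for phospho-histone H3 with Hoechst; imaged by high-content microscopy, bidirectional fit versus DMSO.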

Assay [16] in a line: APR_HepG2_MitoMembPot_24hr: Apredica 24-hour HepG2 Assay for Mitochondrial Membrane Potential (AID 2282911). To be noted: imaging, actives raise or lower the signal. The essentials:
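Mitochondrial dye uptake (MitoTracker Red CMXRos, 250 nM, 30 min pre-fixation) in HepG2 after 24 hr compound exposure, 0.39–200 uM; ArrayScan images at 20x, activity fitted in both directions relative to DMSO.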

The nature of assay [17]: APR_HepG2_MitoMass_24hr: Apredica 24-hour HepG2 Assay for Mitochondrial Mass (AID 2282912). To be noted: high-content imaging, actives raise or lower the signal. The method, boiled down: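 HepG2 cells exposed 24 hr to 0.39–200 uM compound, 0.5% v/v DMSO, in duplicate. Stained before fixation with 250 nM MitoTracker Red CMXRos for 30 min, then imaged at 20x with Hoechst nuclei. Fitted in both directions against DMSO.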

Assay [18] is described as follows: APR_HepG2_p53Act_24hr: Apredica 24-hour HepG2 Assay for p53 Activation (AID 2282913).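 Also: p53 protein immunofluorescence averaged per cell in HepG2 with Hoechst nuclei.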 The note with it: high-content imaging, actives raise or lower the signal. The essentials:
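Following 24 hr dosing of HepG2 at 0.39–200 uM, the cells undergo formaldehyde fixation, Triton permeabilization and multiplexed antibody labeling that includes p53 (Cy5). Signal from the imaging is referenced to DMSO solvent controls.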

The nature of assay [19]: APR_HepG2_NuclearSize_1hr: Apredica 1-hour HepG2 Assay for Nuclear Size (AID 2282670). To be noted: high-content imaging, actives raise or lower the signal. The method, boiled down: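 HepG2 cells dosed 1 hr with 0.39–200 uM compound (0.5% DMSO), formaldehyde-fixed, Hoechst 33342-stained and imaged at 20x; nuclear diameter from nuclear stain, fitted bidirectionally against DMSO.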

Assay [20] in a line: APR_HepG2_CellCycleArrest_72hr: Apredica 72-hour HepG2 Assay for Cell Cycle Arrest (AID 2282914). The note with it: high-content imaging, actives raise or lower the signal. The essentials: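 Using multiplexed high-content imaging, HepG2 nuclei stained with Hoechst 33342 (2 ug/mL) were analysed for DNA content after fixation and permeabilization. Treatment lasted 72 hr across 0.39–200 uM in duplicate with final DMSO 0.5% v/v; DMSO served as negative control.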

Regarding `OC(c1ccc(Cl)cc1)(c1ccc(Cl)cc1)C(Cl)(Cl)Cl`, the call in assay [1], in assay [2], in assay [4], in [6], in assay [8] and in assay [10] was inactive. Further, the result in assay [14], in assay [15], in [16] and in assay [17] was inactive. In addition, the AC50 (commonly the concentration at which the activity in the assay is half-maximal) is 89.3 µM (active) in assay [3]; 109 µM (active) in assay [5]; 90.1 µM (active) in [7]; 34.2 µM (active) in [9]; 30.9 µM (active) in assay [11]; 74.1 µM (active) in [12]. For the same compound, the AC50 in assay [13] is 43.1 µM (active); in assay [18], 112 µM (active).
As to `CCNP(=S)(OC)O/C(C)=C/C(=O)OC(C)C` (stereo not given), the call in assay [1], in [2], in assay [3], in assay [4], in assay [19] and in assay [5] was inactive. The call in [6], in [7], in assay [8], in assay [10], in assay [11] and in assay [12] was inactive. Further, the compound was called inactive in assay [13], in assay [14], in assay [15], in [16], in assay [17] and in [18].
Take `CC(C)(C)C(=O)C(Oc1ccc(Cl)cc1)n1cncn1` (stereo not given): the result in [1], in assay [3], in assay [4], in assay [5], in assay [7] and in [8] was inactive. The compound was called inactive in assay [10], in assay [11], in assay [12], in assay [13], in [14] and in assay [15]. The compound was called inactive in assay [16], in assay [17] and in [18]. Further, the AC50 in assay [2] was 22.5 µM (active).
As for `CCCCC(C#N)(Cn1cncn1)c1ccc(Cl)cc1` (stereo not given), the result in assay [1], in assay [2], in assay [3], in assay [4], in assay [5] and in [7] was inactive. In addition, the result in assay [8], in assay [9], in [10], in [11], in assay [12] and in assay [13] was inactive. The compound was called inactive in [14], in assay [15], in assay [16], in [17] and in assay [18].
Consider `Cc1ccc(N=CN(C)C=Nc2ccc(C)cc2C)c(C)c1`, for which the call in assay [1], in assay [2], in [3], in assay [4], in assay [5] and in assay [7] was inactive. The call in [8], in [10], in assay [12], in [14], in assay [15] and in assay [17] was inactive. Besides, the compound was classed as inactive in [18] and in [20]. Moreover, the half-maximal activity concentration (AC50) was 75.4 µM (active) in [11], 117 µM (active) in assay [13] and 44.7 µM (active) in assay [16].
As to `COc1cc(OC)nc(NC(=O)NS(=O)(=O)c2ncccc2OCC(F)(F)F)n1`, the compound was classed as inactive in [1], in assay [2], in assay [3], in assay [4], in assay [19] and in assay [5]. Further, the result in [6], in assay [7], in [8], in [10], in [11] and in assay [12] was inactive. Moreover, the outcome in assay [13], in assay [14], in [15], in assay [16], in [17] and in assay [18] was inactive.
As for `COP(=S)(OC)SCn1nnc2ccccc2c1=O`, the result in [1], in assay [2], in [4], in [19], in assay [5] and in [6] was inactive. Further, the call in assay [7], in assay [8], in assay [9], in assay [10], in assay [11] and in assay [12] was inactive. The call in assay [13], in assay [14], in [15], in assay [16], in assay [17] and in [18] was inactive. For the same compound, the AC50 in assay [20] was 100 µM (active).
Regarding `CCN(CC)C(=O)C(C)Oc1cccc2ccccc12` (stereo not given), the compound was called inactive in assay [1], in [2], in assay [3], in assay [4], in [19] and in assay [5]. Besides, the compound was called inactive in assay [7], in assay [8], in [10], in assay [11], in [12] and in assay [13]. Also, the compound was called inactive in assay [14], in assay [15], in assay [16], in [17] and in assay [18].
